Test results reported in PubChem BioAssay AID602475 (National Center for Advancing Translational Sciences (NCATS), 2012).
Inconclusive results are not listed. A number with no mark means an inactive call. The source made the active and inactive calls. Calls come from the whole dose curve; as a rule, active = well fitted inhibition curve with a large enough effect; inconclusive = small, poorly fitted or top-dose-only effect; inactive = no such curve, though single readings can be large or run the other way.

target: Luciferin 4-monooxygenase (Photinus pyralis) (UniProt P08659); assay: FLuc inhibitory activity for the follow-up compounds in a biochemical assay with an in-house formulation of detection reagent; conditions: purified FLuc, luminescence; series mostly up to 25.6 µM; activity change, negative = inhibition: at the top concentration
Excerpt: NCGC Assay Overview: Firefly (Photinus pyralis) luciferase is one of the most commonly used transcriptional reporters. It is considered one of the more dynamically responsive reporters - that is, responsive to changes in reporter transcription - as it requires no post-translational modifications and is enzymatically active directly after protein synthesis (Wood, 1998). With no endogenous expression in mammalian cells and without the requirement of external excitation, it offers very little background signal, thus generally providing excellent signal to background for most assays. Previous profiling work to determine the prevalence of compounds that affect FLuc enzymatic activity (PubChem AID 411) identified that ~3% of the MLSMR library (then at ~72K) inhibited FLuc (Auld et al., 2008). […] Of the compounds identified in this profile that inhibited FLuc, 151 compounds were selected for further analysis, in an effort to better understand their mode of inhibiting FLuc. The assay described here was to determine the activity of the compounds in a FLuc assay that used an in-house formulation of detection reagent.
NCGC Assay Protocol Summary: Reagents: 300mM Tris-HCl, 300mM Trizma base, 300mM MgCl, 1% Triton-X100, 5mM DTT, 500uM Coenzyme A trilithium salt (Sigma #C3019),450uM ATP (Sigma #A7699), 1mM D-luciferin sodium salt monohydrate (Biosynth #L8240); 10nM P. pyralis luciferase (Sigma #L9506) Control compounds used were two known firefly luciferase inhibitors (3-(5-(3-chlorophenyl)-1,2,4-oxadiazol-3-yl)benzoic acid and 5-(2-fluorophenyl)-3-phenyl-1,2,4-oxadiazole), and DMSO. Assay Summary: Six microliters of buffer containing firefly luciferase (final concentrations: 50mM Tris acetate, 10nM P. pyralis luciferase) are dispensed into each well of a Greiner white, solid-bottom 1536-well format plate using a flying reagent dispenser (FRD). These assay plates were then treated with 23nL of compound or DMSO using a Kalypsys pin tool, which allows for delivery of a 12-point intraplate titration of each compound to the assay plate (quantitative HTS), with final compound concentrations ranging from approximately ~25uM to 0.1nM. Three microliters of 3X in-house detection reagent was then delivered by FRD to each well (final concentrations in assay: 300mM Tris-HCl, 300mM Trizma base, 300mM MgCl, 1% Triton-X100, 5mM DTT, 500uM Coenzyme A trilithium salt, 450uM ATP, 1mM D-luciferin sodium salt monohydrate). Luciferase activity was then measured using a ViewLux CCD imager (PerkinElmer), with an average exposure time of 2-30 seconds (2X binning, medium/high gain).

Sequence of Luciferin 4-monooxygenase (Photinus pyralis) (P08659 whole entry, looked up): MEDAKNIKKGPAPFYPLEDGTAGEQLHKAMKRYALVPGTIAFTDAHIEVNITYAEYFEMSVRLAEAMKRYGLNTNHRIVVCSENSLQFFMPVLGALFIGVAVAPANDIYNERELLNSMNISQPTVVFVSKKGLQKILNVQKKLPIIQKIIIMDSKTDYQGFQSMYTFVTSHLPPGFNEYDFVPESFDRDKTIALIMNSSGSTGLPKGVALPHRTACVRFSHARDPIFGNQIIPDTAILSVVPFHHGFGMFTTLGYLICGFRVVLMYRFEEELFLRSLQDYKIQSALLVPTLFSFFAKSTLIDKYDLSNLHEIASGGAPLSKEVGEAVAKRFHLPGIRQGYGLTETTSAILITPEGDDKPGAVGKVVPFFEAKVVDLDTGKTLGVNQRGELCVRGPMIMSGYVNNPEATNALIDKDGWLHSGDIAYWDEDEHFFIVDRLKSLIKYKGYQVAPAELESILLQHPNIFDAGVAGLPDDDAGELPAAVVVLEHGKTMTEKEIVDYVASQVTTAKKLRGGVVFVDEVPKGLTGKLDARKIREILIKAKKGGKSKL

`COc1ccc(CC(=O)Nc2ccc(-c3nc4ccccc4s3)c(C)c2)cc1` was tested, and the Potency was 11 µM (active).
For `Nc1ccc(-c2nc3ccc(C(=O)O)cc3s2)cc1`, the Potency was 5.51 µM (active).
For `C/C(=N\NC(=O)c1ccccc1NC(=O)c1ccc(Cl)cc1)c1ccncc1`, the Potency was 1.1 µM (active).
`COc1ccc2nc(NC(=O)c3ccco3)sc2c1` was tested, and the Potency was 6.94 µM (active).
In the case of `Cc1ccc(C(=O)O/N=C(\N)c2ccccn2)c(Cl)c1`, the Potency is reported as 0.0619 µM (active).
In the case of `Cc1ccc2nc(-c3ccc(N)cc3)sc2c1`, the Potency is reported as 4.91 µM (active).
`COc1ccc2nc(NC(=O)c3ccc([N+](=O)[O-])o3)sc2c1` was tested, and the Potency was 9.8 µM (active).
`O=C(Nc1c(Cl)cc(Cl)cc1-c1nc2ccccc2s1)c1ccc(Br)o1` was tested, and the Potency was 13.8 µM (active).
`COc1ccc(-c2nc3ccccc3s2)cc1O` was tested, and the Potency was 2.46 µM (active).
`c1ccc2sc(-c3ccc4c(c3)OCO4)nc2c1` was tested, and the Potency was 4.91 µM (active).
`CC(C)c1ccc(-c2nc3ccccc3s2)cc1` was tested, and the Potency was 0.098 µM (active).

Point of comparison: `CN(C)c1cccc(C(=O)Nc2ccc(-c3nc4ccccc4s3)cc2)c1`, “activity change, negative = inhibition” value -13.2%. Against it:
- O=C(O)c1ccc(NC(=O)c2cc(S(=O)(=O)N3CCCCC3)c(Cl)cc2Cl)cc1 — higher, -9.37%
- Cc1ccc2sc(-c3ccc(NC(=O)c4cc(-n5cnnc5)ccc4Cl)cc3)nc2c1 — higher, 43.4%
- O=C(Nc1ccccc1C(=O)O)c1cccc(NC(=O)c2ccco2)c1 — lower, -15.2%
- COc1ccc2nc(NC(=O)C3CCN(S(=O)(=O)c4cccnc4)CC3)sc2c1 — higher, 26.7%
- O=C(O)c1cccc(NC(=O)c2cccc(S(=O)(=O)N3CCc4ccccc43)c2)c1 — higher, -6.28%
- CN(C)S(=O)(=O)c1ccc(C(=O)Nc2cccc(C(=O)O)c2)cc1 — higher, -9.26%
- O=C(O)c1cccc(NC(=O)c2cccc(S(=O)(=O)N3CCCCC3)c2)c1 — higher, -2.55%
- COc1ccc(NS(=O)(=O)c2cccc(C(=O)Nc3ccccc3C(=O)O)c2)cc1 — higher, -0.994%
- CC(=O)Nc1cccc(-c2nc3ccccc3s2)c1C — higher, -10.4%
- COc1ccc(Br)cc1C(=O)Nc1ccc(C(=O)O)cc1 — lower, -16.9%
- CC(=O)Oc1ccc(C(=O)Nc2ccccc2C(=O)Nc2ccc(C(=O)O)cc2)cc1 — lower, -24.4%
- O=C(Nc1ccccc1C(=O)O)c1cccc(S(=O)(=O)Nc2ccc(Br)cc2)c1 — higher, 3.86%
- Cc1ccc(S(=O)(=O)N2CCN(C(=O)c3ccccc3-c3nc4ccccc4s3)CC2)c(C)c1 — higher, 15.4%
- COc1ccc(C(=O)Nc2cccc(C(=O)O)c2)cc1S(=O)(=O)N1CCCC1 — lower, -14%
- Cc1cccc(NS(=O)(=O)c2cccc(C(=O)Nc3cccc(C(=O)O)c3)c2)c1 — higher, 8.12%
- O=C(Cc1ccccc1)Nc1ccccc1C(=O)Nc1ccc(C(=O)O)cc1 — lower, -19.1%
- Cc1c(NS(C)(=O)=O)cccc1-c1nc2ccccc2s1 — higher, 4.59%
- Cc1ccc(C(=O)Nc2cccc(C(=O)O)c2)cc1S(=O)(=O)N1CCOCC1 — higher, -8.83%
- COc1ccc2nc(NC(=O)c3cccc(S(=O)(=O)N4CCOCC4)c3)sc2c1 — higher, 16.6%
- Cc1ccc(C(=O)Nc2cccc(C(=O)O)c2)cc1S(=O)(=O)N1CCCCC1 — lower, -17.8%
- O=C(Nc1ccccc1C(=O)O)c1cc(S(=O)(=O)Nc2ccccc2)ccc1Cl — higher, -7.63%
- O=C(O)c1cccc(NC(=O)c2ccc(COc3ccc(Cl)cc3)cc2)c1 — higher, 7.3%
- Cc1ccc(C(=O)Nc2cccc(C(=O)O)c2)cc1S(=O)(=O)N1CCCC1 — lower, -19.5%
- CCc1noc(C)c1C(=O)Nc1nc2ccc(OC)cc2s1 — lower, -15.2%
- O=C(O)c1ccc(NC(=O)c2ccccc2NC(=O)c2cccc(Br)c2)cc1 — lower, -13.3%
- Cc1cccc(C(=O)Nc2ccccc2C(=O)Nc2ccc(C(=O)O)cc2)c1 — lower, -43.7%
- Cc1cccc(C(=O)Nc2ccc(-c3nc4ccccc4s3)cc2Cl)c1 — higher, 8.15%
- O=C(O)c1cccc(NC(=O)c2cccc(S(=O)(=O)Nc3cccc(F)c3)c2)c1 — higher, -12%
